Sampled rows, rich in hits. Any-hit rate of the full collection: about 11%.
G9a inh = qHTS Assay for Inhibitors of Histone Lysine Methyltransferase G9a; Histone-lysine N-methyltransferase EHMT2 (Homo sapiens), Q96KQ7; G9a H3K9 monomethylation, AlphaScreen, 2 h; Potency, µM (doses to about 102 µM), for the others: at the top dose activity, negative = inhibition, hits mostly inhibitors; 350,000 tested, 8.8% active; further: on the % scale 0 is the no-effect control and ±100 the full control effect; nearly all actives have a fitted effect of over 75% in size
Target sequence (Q96KQ7 913-1193 limits assumed): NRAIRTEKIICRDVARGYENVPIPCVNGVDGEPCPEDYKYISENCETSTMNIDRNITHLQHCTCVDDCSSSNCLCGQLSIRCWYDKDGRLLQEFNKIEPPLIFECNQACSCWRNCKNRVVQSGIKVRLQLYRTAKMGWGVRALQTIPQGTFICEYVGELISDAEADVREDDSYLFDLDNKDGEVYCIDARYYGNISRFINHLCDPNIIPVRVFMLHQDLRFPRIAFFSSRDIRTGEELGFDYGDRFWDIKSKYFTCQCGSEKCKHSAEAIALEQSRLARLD
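Methyltransferase reactions run at room temperature for 2 h (20 nM enzyme, 500 nM biotin-H3K9 peptide, 20 uM SAM) after a 15 min compound preincubation; product detected by AlphaScreen beads and anti-H3K9me1 antibody.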
BAZ2B inh = qHTS Assay for Inhibitors of BAZ2B | Bromodomain adjacent to zinc finger domain protein 2B (Homo sapiens), Q9UIF8 | AlphaScreen BAZ2B-H3K14Ac peptide displacement | Potency, µM (titrated, usually from 114 µM), for the others: at the top dose activity change, negative = inhibition, actives largely listed as inhibitors | 360,000 tested, 4.4% active | AID 504333, 2011; further: on the % scale 0 is the no-effect control and ±100 the full control effect; nearly all actives have a fitted effect of over 60% in size
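AlphaScreen luminescence quantifies BAZ2B engagement of H3K14Ac peptide; the protein and biotinylated peptide are both at 50 nM final, buffer PBS pH 7.4 with 0.01% Tween-20, all steps at room temperature.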
HP1b chromo inh = HTS for Inhibitors of HP1-beta Chromodomain Interactions with Methylated Histone Tails; Chromobox protein homolog 1 (Homo sapiens), P83916; AlphaScreen HP1-beta / biotin-H3K9me3 peptide binding; Potency, µM (highest dose often 114 µM), for the others: at the top dose activity change, negative = inhibition, hits mostly inhibitors; 390,000 tested, 0.56% active; further: nearly all actives have a fitted effect of over 70% in size
Target sequence (P83916 whole entry, looked up): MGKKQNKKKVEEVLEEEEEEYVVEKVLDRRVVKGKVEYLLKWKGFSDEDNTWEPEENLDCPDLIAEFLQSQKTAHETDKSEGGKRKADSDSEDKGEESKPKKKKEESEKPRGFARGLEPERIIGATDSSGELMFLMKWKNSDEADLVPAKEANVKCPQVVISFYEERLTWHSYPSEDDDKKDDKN
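HP1-beta protein (50 nM final) preincubated 30 min at room temperature with biotinylated H3(1-18)K9me3 peptide (50 nM) in PBS pH 7.4, 0.01% Tween-20, then compound added for 30 min. AlphaScreen streptavidin donor/nickel chelate acceptor beads (10 ug/mL final), 30 min dark, luminescence read.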
L3MBTL1 inh = qHTS Assay for the Inhibitors of L3MBTL1; Potency, µM (series often up to 57.1 µM), for the others: at the highest dose activity, negative = inhibition, usual class: inhibitors; 230,000 tested, 0.66% active; AlphaScreen L3MBTL1–H3K9me1 peptide binding; further: on the % scale 0 is the no-effect control and ±100 the full control effect; nearly all actives have a fitted effect of over 60% in size
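Displacement of a biotinylated histone H3(1-15) peptide monomethylated at Lys9 (75 nM) from L3MBTL1 (50 nM) was measured by AlphaScreen after a 30 min room-temperature compound incubation; cefsulodin titration served as intraplate control.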
JMJD2A Tudor inh = qHTS Assay for Inhibitors of JMJD2A-Tudor Domain; 390,000 tested, 4.4% active; AlphaScreen JMJD2A-Tudor / H3K4me3 peptide binding; Potency, µM (titrated, usually from 114 µM), inactives show top-dose activity change, negative = inhibition, usual class: inhibitors; further: on the % scale 0 is the no-effect control and ±100 the full control effect; nearly all actives have a fitted effect of over 50% in size
* marks the source's active call; other numbers are inactive results; ? = inconclusive; / = not tested or not shown; [ ] = dose if it differs, or a comment. The call rests on the fitted dose curve; in most records, active means well fitted inhibition curve with a large enough effect; inconclusive means small, poorly fitted or top-dose-only effect; inactive means no such curve, though single readings can be large or run the other way. Potency means the concentration at half of the fitted maximal effect.

SMILES | G9a inh | BAZ2B inh | HP1b chromo inh | L3MBTL1 inh | JMJD2A Tudor inh
COc1ccc(CCNC(=O)c2cc(-c3ccc(C)c(C)c3)nc3ccccc23)cc1OC | ? | 34% | 73% | / | -27%
Cc1cc(C)nc(S/C=C/C(=O)c2ccccc2F)n1 | 14µM* | -17% | 37% | -2% | ?
CC(/C=N/NC(=O)c1cccnc1)=C\c1ccccc1 | 4% | / | 31% | / | -2%
OCCN(Cc1ccccc1)CC1CC2C=CC1C2 (stereo not drawn) | 14µM* | ? | -51% | / | 3.2µM*
Cc1oc(-c2cc(F)ccc2F)nc1CN(C)Cc1ccc2nccnc2c1 | 5% | -10% | 33% | -2% | -2%[57.1 µM]
CCOc1ccc(N2C(=O)CC(Sc3n[nH]c(-c4ccccc4)n3)C2=O)cc1 (stereo not drawn) | -16%[0.501 µM] | -11% | ? | -1% | 4.5µM*
Cc1ccccc1-n1nnnc1SCC(=O)Nc1ccc(N2CCN(C)CC2)cc1 | 50µM* | -32%[57.1 µM] | 38% | / | ?
COc1ccc(-c2cc(-c3ccc(OC)cc3)[nH]n2)cc1 | 6%[59 µM] | -8% | 5% | -6% | ?
Cc1cccc(C)c1OCCN1CCCC1 | 25µM* | ? | ? | / | 25µM*
CC(C)c1ccc(CNc2cc(N3CCCC3)ccc2[N+](=O)[O-])cc1 | ? | ? | -29% | -8% | ?
CN(C(=O)c1ccccc1C(=O)OCC(=O)c1ccc(Br)cc1)c1ccccc1 | 2%[2.33 µM] | -4% | 22% | -7% | -16%
CCc1nn(-c2ccccc2)c2c1-c1cc(OC)c(OC)cc1C1(N2)C(=O)Nc2ccccc21 (stereo not drawn) | 79µM* | ? | -21% | / | ?
COc1ccccc1NC(=O)c1ccccc1NS(=O)(=O)c1cccs1 | 50µM* | -19% | 42% | 9% | -1%
O=C(CNCCC1=CCCCC1)Nc1ccc(N2CCCCCC2)cc1 | ? | 13µM* | 16µM* | ? | 20µM*
Cc1nn(CC(=O)NC2CCCCC2)c(=O)c2cc3cc(F)ccc3n12 | 4%[59 µM] | 3% | 2% | / | -8%
Cc1nc(SCC(=O)Nc2nc3ccccc3s2)n[nH]1 | 79µM* | -1% | 33% | / | -8%
O=C(CSc1nc2cc(C(=O)NC3CCCC3)ccc2c(=O)n1CC1CCCO1)c1cccc(Cl)c1 (stereo not drawn) | ? | -10% | 18% | / | -15%
Cc1cc(C)c2oc(-c3cccc(NC(=O)c4ccc(-c5cccc([N+](=O)[O-])c5)o4)c3)nc2c1 | 4%[59 µM] | 1%[57.1 µM] | 16% | / | -14%
O=C(COc1ccccc1)NC(NC(=S)Nc1ccccc1C(=O)O)C(Cl)(Cl)Cl (stereo not drawn) | ? | -8% | ? | -2% | 32µM*
CCn1nc(-c2ccc(C)cc2)nc2c(=O)n(C)c(=O)nc1-2 | / | / | 25%[57 µM] | / | -6%[57.1 µM]
CCCCN(CCCC)S(=O)(=O)c1ccc(N2CCCC2=O)c([N+](=O)[O-])c1 | / | / | -8% | / | 32µM*
CCN(CC)c1ccc(NC(=O)c2ccc3c(c2)c(C)c(C)n3C)cc1 | 3.2µM* | 11µM* | 35µM* | / | 18µM*
Cc1cc(C)cc(-n2cnc3cc(C(=O)NC4CCCCCC4)ccc32)c1 | -27%[59 µM] | -14% | 8% | / | -34%
COc1ccc(N2CCN(C(=O)CSc3ccccc3)CC2)cc1 | ? | 79µM* | 4% | / | -29%
CCOC(=O)c1sc(NC(=O)CSc2nnc(-c3ccco3)n2CC)c(C(=O)OCC)c1C | 18µM* | ? | -9% | -3% | -34%
CNC(=O)[C@H]1O[C@@H](n2cnc3c(N)ncnc32)[C@H](O)[C@@H]1O | 37%[59 µM] | / | / | / | /

Screens as filed in PubChem.
